For some of these results: Results with a measured potency or affinity are listed apart.
Key:
Set-up in all cases: scale not given: direction of the effect not stated beside the values
[1] = biological target: Protein translocase subunit SecA (Escherichia coli (strain K12)) (UniProt P10408); test: Assay to Identify E. coli SecA ATPase Inhibitors; format: functional; settings: 30 µM
[2] = biological target: T1, Ubiquitin-activating enzyme e1, putative (Leishmania donovani (strain BPK282A1)) (UniProt E9BSI1); test: Leishmania donovani Ubiquitin Activating Enzyme (LdE1); format: functional; settings: 30 µM
T1 sequence (whole entry): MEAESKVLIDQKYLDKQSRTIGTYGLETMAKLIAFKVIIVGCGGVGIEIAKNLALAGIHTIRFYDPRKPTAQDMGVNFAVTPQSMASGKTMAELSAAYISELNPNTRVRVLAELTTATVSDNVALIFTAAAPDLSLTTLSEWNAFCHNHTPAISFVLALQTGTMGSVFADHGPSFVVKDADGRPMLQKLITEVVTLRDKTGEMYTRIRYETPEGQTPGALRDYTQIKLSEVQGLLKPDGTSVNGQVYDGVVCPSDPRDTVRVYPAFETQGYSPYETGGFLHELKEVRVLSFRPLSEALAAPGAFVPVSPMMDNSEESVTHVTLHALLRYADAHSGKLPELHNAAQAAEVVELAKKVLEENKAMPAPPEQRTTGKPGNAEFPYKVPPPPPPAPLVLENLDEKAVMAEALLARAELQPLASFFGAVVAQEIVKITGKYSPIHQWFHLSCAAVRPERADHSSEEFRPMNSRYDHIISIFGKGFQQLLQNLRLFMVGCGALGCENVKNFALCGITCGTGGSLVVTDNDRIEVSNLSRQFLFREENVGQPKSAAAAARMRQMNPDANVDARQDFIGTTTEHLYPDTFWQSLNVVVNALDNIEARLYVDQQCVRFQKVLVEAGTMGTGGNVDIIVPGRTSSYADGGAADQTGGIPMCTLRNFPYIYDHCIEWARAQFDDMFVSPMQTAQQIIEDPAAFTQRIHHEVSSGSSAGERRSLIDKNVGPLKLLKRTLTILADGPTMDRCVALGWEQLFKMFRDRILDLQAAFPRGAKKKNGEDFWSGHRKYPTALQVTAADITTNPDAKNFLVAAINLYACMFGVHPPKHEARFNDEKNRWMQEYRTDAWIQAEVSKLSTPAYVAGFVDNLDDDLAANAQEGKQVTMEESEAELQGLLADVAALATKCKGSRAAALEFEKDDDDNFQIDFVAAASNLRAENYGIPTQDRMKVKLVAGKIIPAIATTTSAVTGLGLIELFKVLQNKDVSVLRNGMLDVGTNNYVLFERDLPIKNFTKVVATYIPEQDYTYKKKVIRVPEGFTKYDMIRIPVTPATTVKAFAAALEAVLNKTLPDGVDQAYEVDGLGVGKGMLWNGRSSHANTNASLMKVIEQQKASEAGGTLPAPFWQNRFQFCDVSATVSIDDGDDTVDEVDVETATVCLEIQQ

[3] = biological target: AMP-activated protein kinase, AMPK (Homo sapiens) (UniProt P54646+O43741+P54619+Q9UGJ0+Q9Y478+Q13131+Q9UGI9); test: AMP-dependent Kinase enzyme assay. An in vitro enzyme assay that detects ADP turnover that is directly proportional to AMPK activity. This uses naive AMPK that is activated during the assay with MK-8722; format: functional; settings: 30 µM
[4] = biological target: Sialic acid-binding Ig-like lectin 9 (Homo sapiens) (UniProt Q9Y336); test: Hs-Siglec9 ALPHAscreen SOP 20170721; settings: 10 µM
Sialic acid-binding Ig-like lectin 9 (Homo sapiens), sequence (Q9Y336 whole entry): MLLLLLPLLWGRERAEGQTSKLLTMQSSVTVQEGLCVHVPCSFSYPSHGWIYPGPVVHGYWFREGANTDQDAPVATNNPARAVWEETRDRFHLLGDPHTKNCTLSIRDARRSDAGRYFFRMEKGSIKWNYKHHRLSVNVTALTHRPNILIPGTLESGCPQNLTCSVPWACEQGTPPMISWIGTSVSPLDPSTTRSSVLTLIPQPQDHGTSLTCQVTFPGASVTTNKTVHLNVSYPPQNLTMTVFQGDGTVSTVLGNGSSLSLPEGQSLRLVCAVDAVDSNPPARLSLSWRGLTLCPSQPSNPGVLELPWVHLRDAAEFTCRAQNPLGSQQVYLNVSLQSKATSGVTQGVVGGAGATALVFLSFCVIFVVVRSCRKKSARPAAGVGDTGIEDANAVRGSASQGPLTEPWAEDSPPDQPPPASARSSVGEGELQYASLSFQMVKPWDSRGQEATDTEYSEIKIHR

Trypanosoma cruzi = test: Trypanosoma cruzi phosphomannomutase and mannose-1-phosphate guanylyltransferase assay; format: functional; settings: 10 µM
[5] = biological target: T2, Arginase-2, mitochondrial (Homo sapiens) (UniProt P78540); test: in vitro enzyme assay to detect the production of urea directly proportional to the activity of Arginase II; format: functional; settings: 33.3 µM; also: in the data most compounds retested in dose-response had high values
T2 sequence (whole entry): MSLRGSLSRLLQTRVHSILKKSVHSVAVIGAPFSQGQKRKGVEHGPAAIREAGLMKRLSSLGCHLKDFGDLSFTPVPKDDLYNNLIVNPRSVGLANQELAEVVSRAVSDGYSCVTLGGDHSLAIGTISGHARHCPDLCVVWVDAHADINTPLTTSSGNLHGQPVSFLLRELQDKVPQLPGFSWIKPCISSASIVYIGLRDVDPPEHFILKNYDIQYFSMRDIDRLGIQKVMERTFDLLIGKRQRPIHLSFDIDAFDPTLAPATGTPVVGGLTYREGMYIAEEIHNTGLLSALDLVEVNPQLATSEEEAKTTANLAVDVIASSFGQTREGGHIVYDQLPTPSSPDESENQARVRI

[6] = biological target: T3, Proteasome subunit beta (Trypanosoma cruzi) (UniProt O96673); test: Trypanosoma cruzi proteasome chymotrypsin-like activity (TcProtChymo) assay.; also: in the data most compounds retested in dose-response had high values; format: functional; settings: 9.37 µM
T3 sequence (whole entry): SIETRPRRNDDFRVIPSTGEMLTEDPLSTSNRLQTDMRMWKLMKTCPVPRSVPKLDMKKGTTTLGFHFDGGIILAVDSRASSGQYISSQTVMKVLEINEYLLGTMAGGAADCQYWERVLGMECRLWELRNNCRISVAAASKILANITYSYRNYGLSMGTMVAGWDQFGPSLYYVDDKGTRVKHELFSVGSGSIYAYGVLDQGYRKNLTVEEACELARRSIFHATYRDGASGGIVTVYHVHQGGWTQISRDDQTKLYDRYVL

Homo sapiens = organism: Homo sapiens; test: To identify inhibition of the IFN signalling (Jak-Stat) pathway via expression of an eGFP reporter gene under the control of an IFN-stimulated response element (ISRE) containing MxA promoter.; format: functional; settings: 30 µM
[7] = biological target: T4, Tyrosyl-tRNA synthetase, putative (Trypanosoma cruzi (strain CL Brener)) (UniProt Q4DSP6); test: Trypanosoma cruzi tyrosyl tRNA synthetase (TcYRS) _High Tyrosine SOP; format: functional; settings: 30 µM; also: in the data most compounds retested in dose-response had high values
T4 sequence (whole entry): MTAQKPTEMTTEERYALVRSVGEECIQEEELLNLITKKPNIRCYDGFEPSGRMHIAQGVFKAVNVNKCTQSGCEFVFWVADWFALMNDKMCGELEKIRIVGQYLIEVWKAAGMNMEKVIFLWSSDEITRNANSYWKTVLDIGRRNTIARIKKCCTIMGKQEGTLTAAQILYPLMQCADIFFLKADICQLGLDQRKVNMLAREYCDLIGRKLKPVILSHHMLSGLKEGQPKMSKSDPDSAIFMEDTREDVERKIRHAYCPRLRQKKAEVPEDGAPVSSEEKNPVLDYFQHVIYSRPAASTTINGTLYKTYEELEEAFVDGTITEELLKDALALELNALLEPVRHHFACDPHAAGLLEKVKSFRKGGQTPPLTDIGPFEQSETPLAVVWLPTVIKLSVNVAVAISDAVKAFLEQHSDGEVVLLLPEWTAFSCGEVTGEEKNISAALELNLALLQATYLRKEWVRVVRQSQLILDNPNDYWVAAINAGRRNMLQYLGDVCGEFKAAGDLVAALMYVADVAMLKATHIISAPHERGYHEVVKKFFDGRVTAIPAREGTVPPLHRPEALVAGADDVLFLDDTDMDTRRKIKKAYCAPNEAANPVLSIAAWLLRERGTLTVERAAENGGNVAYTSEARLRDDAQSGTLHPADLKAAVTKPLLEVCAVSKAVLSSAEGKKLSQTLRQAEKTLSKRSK

[8] = biological target: T4, Tyrosyl-tRNA synthetase, putative (Trypanosoma cruzi (strain CL Brener)); test: Trypanosoma cruzi tyrosyl tRNA synthetase (TcYRS) SOP; format: functional; settings: 30 µM
[9] = biological target: Chromo domain-containing protein 1 (Saccharomyces cerevisiae (strain ATCC 204508 / S288c) (Baker's yeast)) (UniProt P32657); test: ScCHD-1 Enzyme Inhibition Assay; format: functional; settings: 30 µM; also: in the data most compounds retested in dose-response had high values
Chromo domain-containing protein 1 (Saccharomyces cerevisiae (strain ATCC 204508 / S288c) (Baker's yeast)), sequence (P32657 whole entry, the tested form may be a part): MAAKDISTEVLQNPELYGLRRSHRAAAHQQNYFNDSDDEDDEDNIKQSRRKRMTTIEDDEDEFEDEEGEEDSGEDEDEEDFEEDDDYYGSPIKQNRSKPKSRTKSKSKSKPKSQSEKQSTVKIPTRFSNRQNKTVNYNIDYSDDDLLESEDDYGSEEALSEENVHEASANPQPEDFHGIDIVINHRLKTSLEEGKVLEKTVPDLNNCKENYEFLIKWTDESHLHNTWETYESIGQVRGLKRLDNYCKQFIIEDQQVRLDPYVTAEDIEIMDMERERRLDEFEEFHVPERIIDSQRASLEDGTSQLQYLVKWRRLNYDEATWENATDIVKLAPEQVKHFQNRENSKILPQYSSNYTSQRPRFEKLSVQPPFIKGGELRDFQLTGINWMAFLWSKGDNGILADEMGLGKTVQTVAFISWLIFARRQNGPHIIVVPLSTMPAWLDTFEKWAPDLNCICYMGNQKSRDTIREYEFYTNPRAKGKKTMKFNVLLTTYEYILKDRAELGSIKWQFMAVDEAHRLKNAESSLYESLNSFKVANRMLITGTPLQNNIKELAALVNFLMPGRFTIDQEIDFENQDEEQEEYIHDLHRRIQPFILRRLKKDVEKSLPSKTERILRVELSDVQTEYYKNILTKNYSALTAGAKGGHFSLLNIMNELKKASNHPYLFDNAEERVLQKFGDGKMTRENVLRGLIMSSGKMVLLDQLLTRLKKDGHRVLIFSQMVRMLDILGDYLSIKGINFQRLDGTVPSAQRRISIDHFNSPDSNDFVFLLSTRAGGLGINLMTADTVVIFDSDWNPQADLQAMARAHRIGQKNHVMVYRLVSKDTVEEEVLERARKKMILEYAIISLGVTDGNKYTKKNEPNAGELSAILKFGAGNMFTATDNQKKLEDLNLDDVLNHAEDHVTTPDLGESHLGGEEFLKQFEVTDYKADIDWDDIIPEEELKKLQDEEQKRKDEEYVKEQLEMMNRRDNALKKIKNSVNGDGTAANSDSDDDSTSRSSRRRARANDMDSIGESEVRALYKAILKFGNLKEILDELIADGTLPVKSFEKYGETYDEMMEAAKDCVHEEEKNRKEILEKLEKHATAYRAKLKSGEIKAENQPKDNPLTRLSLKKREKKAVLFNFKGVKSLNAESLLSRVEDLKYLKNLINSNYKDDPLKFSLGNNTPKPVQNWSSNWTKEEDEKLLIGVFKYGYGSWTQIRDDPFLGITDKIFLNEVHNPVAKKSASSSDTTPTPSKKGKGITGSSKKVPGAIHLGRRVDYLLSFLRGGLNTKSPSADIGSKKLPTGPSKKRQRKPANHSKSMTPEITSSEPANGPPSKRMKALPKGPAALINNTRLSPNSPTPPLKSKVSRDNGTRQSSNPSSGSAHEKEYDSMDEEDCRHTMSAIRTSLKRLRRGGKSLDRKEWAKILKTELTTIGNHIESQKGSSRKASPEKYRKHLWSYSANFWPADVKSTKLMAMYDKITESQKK

Protein translocase subunit SecA (Escherichia coli (strain K12)), sequence (P10408 whole entry): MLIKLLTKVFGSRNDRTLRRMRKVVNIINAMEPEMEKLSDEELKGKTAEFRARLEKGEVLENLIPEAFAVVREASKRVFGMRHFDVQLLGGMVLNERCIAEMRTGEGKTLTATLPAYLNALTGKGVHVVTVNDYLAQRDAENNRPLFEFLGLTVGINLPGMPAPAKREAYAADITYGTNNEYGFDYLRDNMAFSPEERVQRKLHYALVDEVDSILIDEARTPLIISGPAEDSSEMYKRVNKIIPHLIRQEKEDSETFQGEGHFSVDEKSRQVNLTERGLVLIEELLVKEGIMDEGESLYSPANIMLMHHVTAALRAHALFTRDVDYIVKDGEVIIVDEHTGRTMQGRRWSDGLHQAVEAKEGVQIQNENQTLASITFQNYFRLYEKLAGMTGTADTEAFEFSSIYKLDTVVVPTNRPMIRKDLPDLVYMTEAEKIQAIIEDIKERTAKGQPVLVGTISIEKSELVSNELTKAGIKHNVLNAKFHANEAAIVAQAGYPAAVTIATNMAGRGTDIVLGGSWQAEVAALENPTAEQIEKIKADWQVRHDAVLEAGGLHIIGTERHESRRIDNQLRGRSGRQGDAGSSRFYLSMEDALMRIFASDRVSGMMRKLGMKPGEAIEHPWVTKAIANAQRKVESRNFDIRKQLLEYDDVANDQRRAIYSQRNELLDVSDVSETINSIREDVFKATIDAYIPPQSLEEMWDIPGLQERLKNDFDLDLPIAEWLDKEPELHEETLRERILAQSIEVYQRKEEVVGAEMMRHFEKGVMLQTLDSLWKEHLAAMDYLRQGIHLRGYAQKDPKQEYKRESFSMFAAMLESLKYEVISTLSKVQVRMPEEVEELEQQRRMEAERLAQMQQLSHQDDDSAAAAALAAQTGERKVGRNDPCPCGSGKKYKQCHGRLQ

Row | SMILES | Percent Effect [1] [%] | Percent Effect [2] [%] | Percent Effect [3] [%] | Percent Effect [4] [%] | Percent Effect (Trypanosoma cruzi) [%] | Percent Effect [5] [%] | Percent Effect [6] [%] | Percent Effect (Homo sapiens) [%] | Percent Effect [7] [%] | Percent Effect [8] [%] | Percent Effect [9] [%]
1 | CN(C)S(=O)(=O)N1CCC[C@]2(C[C@@H](Oc3ccccn3)CO2)C1 | -0.984 | 7.79 | 2.82 | 5.42 | -4.63 | -5.81 | 9.75 | 5 | -1.06 | 6.41 | -6.01
2 | O=C(O)CCc1cccc(C2CCCN2Cc2ccc(F)c(F)c2)n1 (stereo not given) | -3.79 | 4.05 | 1.3 | 8.61 | 1.78 | 1.62 | 1.09 | 0.308 | 6.45 | 14.3 | -20.7
3 | O=C(CCCNC(=O)C1CC1)Nc1cnn(-c2ccccc2Cl)c1 | -2.62 | 5.41 | -9.02 | 0.665 | 7.33 | -3.51 | 5.03 | -1.9 | 5.94 | 13.4 | -3.58
4 | CNCC(=O)N1CCC(c2ccnc(Nc3ccc(C)cn3)n2)C1 (stereo not given) | -7.25 | 17.6 | 1.51 | 1.04 | 2.37 | -4.87 | 17.9 | -13.7 | 8.6 | 19.5 | -16.1
5 | COc1cc(CNCc2c(C(C)C)nn(C)c2N(C)C)ccn1 | -0.0523 | 15.8 | -8.02 | 2.55 | 1.13 | -3.06 | 14 | -9.51 | 4.41 | 4.88 | -6.52
6 | CCS(=O)(=O)NCCNC(=O)c1cc(Cl)c2c(c1)OCCCO2 | -1.06 | 8.11 | -7.22 | 31.3 | 1.47 | 5.21 | 8.33 | 12.9 | 2.15 | 16.1 | -5.31
7 | CCn1cc(N)c(C(=O)NCc2cnn(C)c2)n1 | -3.38 | 5.2 | 2.98 | 0.256 | -1.48 | -8.28 | 9.48 | -5.92 | 6.45 | 11.1 | 1.02
8 | Cc1cccc(C)c1NC(=O)CCNC(=O)c1ccoc1 | -3.75 | 18.2 | 5.22 | -2.96 | 1.27 | 0.21 | 20.3 | 16 | 10.5 | 14.1 | -8.58
9 | CN(C)CC1CN(c2ccc(C#N)cn2)CCO1 (stereo not given) | -4.87 | -5.26 | -3.08 | 5.48 | 3.27 | -4.32 | -5.16 | -1.95 | 2.46 | 3.7 | -8.21
10 | CNc1cc2c(nn1)CCN(C(=O)C1CCCc3ccccc31)C2 (stereo not given) | -1.49 | 7.59 | -8.51 | 1.73 | -4.44 | 4.18 | -2.38 | 8.64 | 5.42 | 3.8 | -3.47
11 | CCc1cccc(N2CCC(NC(=O)c3ccc(=O)[nH]n3)CC2)c1 | -0.605 | 3.8 | 2.33 | 1.07 | -4.82 | 4.52 | 15.8 | 21 | 5.21 | 15.2 | -11.3
12 | O=C(NCc1ccco1)[C@H]1C[C@H]2OCC[C@H]2N(C(=O)c2ccco2)C1 | -4.08 | -2.67 | 12.4 | 1.43 | -3.09 | -50.4 | 12 | -6.88 | -3.12 | -5 | 63.9
13 | CC(C)C(C)NC(=O)Nc1ccccc1CN1CCOCC1 (stereo not given) | -7.45 | 2.7 | 0.895 | 4.22 | 1.47 | 2.23 | 2.66 | -10.3 | 6.45 | 11.1 | -3.52
14 | Cc1ccc(CNCCOc2ccc(S(C)(=O)=O)cc2)cc1 | -7.67 | -5.48 | 4.35 | -1.11 | -2.18 | -0.798 | -3.68 | 9.56 | 4.17 | -1.24 | 3.43
15 | O=C(NC1(c2nnn(CCO)n2)CCCC1)c1ccccc1 | -3.12 | 8 | -5.64 | 17.4 | 3.41 | 17.7 | 1.57 | -6.59 | 6.01 | 16.1 | -4.4
16 | COc1cc2nc(C)n(CC(=O)O)c(=O)c2cc1OC | -4.09 | 6.67 | 6.76 | 2.01 | -0.982 | 1.23 | 13.1 | 19.2 | 8.47 | 12.8 | -7.94
17 | Cc1cnc(C(=O)N(CCN(C)C)Cc2ccc(Cl)cc2)cn1 | -0.752 | 20.8 | 5.67 | 9.21 | 4.37 | 9.71 | 15.3 | -3.66 | 4.21 | 10.3 | -4.76
18 | c1ccc2oc(CCCN3CCOC(Cn4cccn4)C3)nc2c1 (stereo not given) | -3.85 | 5.2 | 0.772 | 0.668 | 6.56 | -3.16 | 0.889 | 7.24 | 0 | 7.06 | 5.28
19 | Cn1nc(C(=O)N2CCCCC2c2nc3cc(F)ccc3[nH]2)ccc1=O (stereo not given) | -6.48 | 15.3 | -16.2 | 39.4 | 10.6 | 3.97 | 9.82 | -6.87 | 2.1 | 17.9 | -10.9
20 | O=C(NCC(O)CN1CCc2ccccc2C1)Nc1cccnc1 (stereo not given) | -4.38 | 13 | 3.15 | 3.21 | 0.294 | 3.58 | 11.2 | 14.5 | 1.91 | -25.9 | -11.5

— ChEMBL document CHEMBL3988442, “University of Dundee, Small-Polar-MMV Screening Library” (2021)
